Bioassay records from PubChem.
PLK1 PBD inh = qHTS for Inhibitors of PLK1-PDB (polo-like kinase 1 - polo-box domain): Primary Screen; Potency, µM, for inactives: max response, negative = inhibition, usual class: inhibitors; Plk1 PBD binding of FITC phosphopeptide, fluorescence polarization; Serine/threonine-protein kinase PLK1 (Homo sapiens), P53350; AID 720504, 2013; 360,000 tested, 2.8% active; further: series mostly up to about 57 µM; on the % scale 0 is the no-effect control and ±100 the full control effect; nearly all actives have a fitted effect of over 65% in size
G9a block = qHTS Assay for Inhibitors of Histone Lysine Methyltransferase G9a; Histone-lysine N-methyltransferase EHMT2 (Homo sapiens), Q96KQ7; G9a H3K9 monomethylation, AlphaScreen, 2 h; Potency, µM (top dose mostly 102 µM), without a hit: top-dose activity, negative = inhibition, most hits filed as inhibitors; 350,000 tested, 8.8% active; AID 504332, 2011; further: on the % scale 0 is the no-effect control and ±100 the full control effect; nearly all actives have a fitted effect of over 75% in size
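G9a (20 nM) was preincubated 15 min with compound, then reacted 2 h at room temperature with 500 nM biotin-H3K9 peptide and 20 µM SAM. Monomethyl-H3K9 detected by AlphaScreen using anti-H3K9me1 antibody.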
BAZ2B inh = qHTS Assay for Inhibitors of BAZ2B | Bromodomain adjacent to zinc finger domain protein 2B (Homo sapiens), Q9UIF8 | AlphaScreen BAZ2B-H3K14Ac peptide displacement | Potency, µM (titrated, usually from 114 µM), inactives show at the highest dose activity change, negative = inhibition, usual class: inhibitors | 360,000 tested, 4.4% active; further: on the % scale 0 is the no-effect control and ±100 the full control effect; nearly all actives have a fitted effect of over 60% in size
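BAZ2B 50 nM plus b-H3(5-23)K14Ac 50 nM, PBS pH 7.4/0.01% Tween-20, 30 min RT; compound added (max 110 uM), 30 min RT; streptavidin donor/Ni-chelate acceptor beads 10 ug/mL final, 20 min dark; AlphaScreen read.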
HP1b binding inh = HTS for Inhibitors of HP1-beta Chromodomain Interactions with Methylated Histone Tails | Chromobox protein homolog 1 (Homo sapiens), P83916 | AlphaScreen HP1-beta / biotin-H3K9me3 peptide binding | Potency, µM (top dose mostly 114 µM), without a hit: at the highest dose activity change, negative = inhibition, usual class: inhibitors | 390,000 tested, 0.56% active; further: nearly all actives have a fitted effect of over 70% in size
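AlphaScreen: HP1-beta (50 nM) preformed 30 min with biotin-H3(1-18)K9me3 peptide (50 nM) in PBS pH 7.4, 0.01% Tween-20. Compound added for 30 min at RT, then streptavidin donor/nickel chelate acceptor beads (10 ug/mL) for 30 min.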
JMJD2A Tudor inh = qHTS Assay for Inhibitors of JMJD2A-Tudor Domain | Lysine-specific demethylase 4A (Homo sapiens), O75164 | AlphaScreen JMJD2A-Tudor / H3K4me3 peptide binding | Potency, µM (titrated, usually from 114 µM), without a hit: at the top dose activity change, negative = inhibition, actives largely listed as inhibitors | 390,000 tested, 4.4% active | AID 504339, 2011; further: on the % scale 0 is the no-effect control and ±100 the full control effect; nearly all actives have a fitted effect of over 50% in size
VDR inhibitor = Inhibitors of the vitamin D receptor (VDR): qHTS; Vitamin D3 receptor (Homo sapiens), P11473; VDR-SRC2-3 peptide fluorescence polarization, 2 h; Potency, µM, for the others: max response, negative = inhibition, actives largely listed as inhibitors; 400,000 tested, 0.93% active; further: on the % scale 0 is the no-effect control and ±100 the full control effect
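Signal is fluorescence polarization, reporting how far test compounds block the interaction of VDR with the SRC2-3 coregulator peptide after a 2 h room-temperature incubation.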
* marks the source's active call; other numbers are inactive results; [ ] = remark or other dose. Most compounds without a hit are left out; they make up all but 11% or so of the library. The call rests on the fitted dose curve; in most records, active means well fitted curve in the direction sought with a large enough effect; inconclusive means small, poorly fitted or top-dose-only effect, or another doubt; inactive means no such curve, though single readings can be large; an effect the other way counts as inactive or inconclusive. Potency means the concentration at half of the fitted maximal effect.

How did COc1ccc(OC)c(CN2CCN(C(=O)c3ccco3)CC2)c1 do in these assays?
PLK1 PBD inh: -6%; G9a block: 18µM*; BAZ2B inh: inconclusive; HP1b binding inh: inconclusive; JMJD2A Tudor inh: 0.79µM*; VDR inhibitor: 17%

Results for CCc1ccc(CN2CCC(n3nccc3NC(=O)c3ccccc3OC)CC2)o1 ?
PLK1 PBD inh: 2%

How did COc1ccc(CNCc2ccc(F)cc2)c(OC)c1 do in these assays?
PLK1 PBD inh: -9%; G9a block: 15%; BAZ2B inh: -21%; HP1b binding inh: 30%; JMJD2A Tudor inh: -17%; VDR inhibitor: 3%

How did O=C1c2cc(CO)cc(O)c2C(=O)c2c(O[C@@H]3OC(CO)[C@@H](O)[C@@H](O)[C@@H]3O)cccc21 (stereo partly specified) do in these assays?
PLK1 PBD inh: -9%; HP1b binding inh: 7%; JMJD2A Tudor inh: -25%; VDR inhibitor: -4%

How did Clc1ccc(/C=N/c2c(-c3ccc(Cl)cc3)nc3n2CCS3)cc1 do in these assays?
PLK1 PBD inh: -1%; G9a block: 35µM*; BAZ2B inh: inconclusive; HP1b binding inh: -31%; JMJD2A Tudor inh: inconclusive; VDR inhibitor: -4%

What do the screens show for `CCOc1cc(C(C(=O)NCC2CCCO2)N(C(=O)Cn2nnc3ccccc32)c2ccc(NC(C)=O)cc2)ccc1O` (stereo unspecified)?
PLK1 PBD inh: 1%; G9a block: 45µM*; BAZ2B inh: -6%; HP1b binding inh: 37%; JMJD2A Tudor inh: 4%; VDR inhibitor: -23%

What do the screens show for `CN1CN(C)C(c2ccncc2)=C1c1ccncc1`?
PLK1 PBD inh: -1%; G9a block: 40µM*; BAZ2B inh: -9%; HP1b binding inh: 22%; JMJD2A Tudor inh: -7%; VDR inhibitor: -15%

What do the screens show for `COc1ccc(-c2c(NC(=O)c3ccco3)oc3c(C)cccc3c2=O)cc1OC`?
PLK1 PBD inh: -7%; G9a block: 8%; BAZ2B inh: -25%; HP1b binding inh: 46%; JMJD2A Tudor inh: -13%; VDR inhibitor: 0%

How did O=C(NCc1ccc(Cl)cc1)C1(c2cccs2)CCOCC1 do in these assays?
G9a block: -1%[59 µM]; BAZ2B inh: 0%; HP1b binding inh: 38%; JMJD2A Tudor inh: -1%; VDR inhibitor: 1%

Results for COC(=O)c1c(NC(=O)CN2CCN(c3cccc(Cl)c3)CC2)sc(C)c1C ?
PLK1 PBD inh: -10%; G9a block: 0%[59 µM]; BAZ2B inh: -19%; HP1b binding inh: 18%; JMJD2A Tudor inh: -20%; VDR inhibitor: 6%

What do the screens show for `COc1ccc(NS(=O)(=O)c2ccc3c(c2)Cc2ccccc2-3)cn1`?
PLK1 PBD inh: -5%; G9a block: -11%[59 µM]; BAZ2B inh: -37%; HP1b binding inh: -5%; JMJD2A Tudor inh: -30%; VDR inhibitor: 4%

What do the screens show for `COc1ccc(N2CCN(C(=O)c3cn(C4CCCCC4)c(=O)c4c3c3ccccc3n4C)CC2)cc1`?
G9a block: 10µM*; BAZ2B inh: 7.1µM*; HP1b binding inh: inconclusive; JMJD2A Tudor inh: inconclusive; VDR inhibitor: -3%

How did Cc1ccc(Sc2ccc(/C=N/O)cc2[N+](=O)[O-])cc1 do in these assays?
PLK1 PBD inh: 0%; G9a block: inconclusive; BAZ2B inh: inconclusive; HP1b binding inh: -45%; JMJD2A Tudor inh: 45µM*; VDR inhibitor: 28%

What do the screens show for `N#Cc1nc(-c2ccccc2)oc1NCc1ccco1`?
PLK1 PBD inh: -1%; G9a block: inconclusive; BAZ2B inh: 50µM*; HP1b binding inh: 16%; JMJD2A Tudor inh: -29%; VDR inhibitor: 2%

How did CCc1nn2c(=O)cc(-c3ccncc3)nc2s1 do in these assays?
JMJD2A Tudor inh: -10%

What do the screens show for `COc1ccccc1NC1=NCC(=O)N1Cc1ccccc1`?
PLK1 PBD inh: -6%; G9a block: 4%[0.501 µM]; BAZ2B inh: -8%; HP1b binding inh: 16%; JMJD2A Tudor inh: -5%; VDR inhibitor: -5%

What do the screens show for `COc1ccc(NC(=S)Nc2cccc([N+](=O)[O-])c2)cc1`?
PLK1 PBD inh: -29%; BAZ2B inh: inconclusive; HP1b binding inh: -14%; JMJD2A Tudor inh: -21%; VDR inhibitor: -6%

How did Cc1cc(OCC(=O)N2CCOCC2)ccc1[N+](=O)[O-] do in these assays?
PLK1 PBD inh: -3%; G9a block: -9%[59 µM]; BAZ2B inh: -4%; HP1b binding inh: 26%; JMJD2A Tudor inh: -3%; VDR inhibitor: 9%

Results for CCOc1ccc(NS(=O)(=O)c2ccc(C(=O)N3CCC3)cc2)cc1 ?
PLK1 PBD inh: 0%; HP1b binding inh: 50%; JMJD2A Tudor inh: -8%; VDR inhibitor: 8%

Results for CCc1nc2ccccc2n1CC(=O)N1CCN(Cc2ccccc2)CC1 ?
PLK1 PBD inh: 21µM*; G9a block: -3%; BAZ2B inh: -18%; HP1b binding inh: 1%; JMJD2A Tudor inh: -12%[11.4 µM]; VDR inhibitor: 0%

Results for N#Cc1cccc2c1-c1ccccc1/C2=N/NC(N)=S ?
PLK1 PBD inh: -11%; G9a block: 89µM*; BAZ2B inh: inconclusive; HP1b binding inh: -16%; JMJD2A Tudor inh: inconclusive; VDR inhibitor: -10%

How did Cc1csc(NC(=O)CSc2nc3ccccc3c(=O)[nH]2)n1 do in these assays?
PLK1 PBD inh: -20%; G9a block: 26%[59 µM]; BAZ2B inh: -2%; HP1b binding inh: 32%; JMJD2A Tudor inh: -5%; VDR inhibitor: -14%

Results for CC(=O)c1cc(-c2ccccc2)n(CCC(=O)NC2CCCCCCC2)c1C ?
PLK1 PBD inh: -8%; G9a block: 1%[59 µM]; BAZ2B inh: 50µM*; HP1b binding inh: -28%; JMJD2A Tudor inh: -30%; VDR inhibitor: -26%

How did CCN(CC)c1ccc(NC(=O)CCCN2C(=O)C(c3ccccc3)Oc3cccnc32)c(C)c1 (stereo unspecified) do in these assays?
G9a block: 2.8µM*; BAZ2B inh: -39%; HP1b binding inh: 15%; JMJD2A Tudor inh: -21%; VDR inhibitor: 16%

Results for C=CCN1C(=O)/C(=C\c2ccco2)C(C(=O)OC)=C1C ?
PLK1 PBD inh: 2%; G9a block: inconclusive; BAZ2B inh: 45µM*; HP1b binding inh: -12%; JMJD2A Tudor inh: inconclusive; VDR inhibitor: 9%
